The values below come from PubChem BioAssay (NCATS).

Inconclusive results are not listed. The source made the active and inactive calls. The call rests on the fitted dose curve; in most records, active means well fitted inhibition curve with a large enough effect; inconclusive means small, poorly fitted or top-dose-only effect; inactive means flat fitted curve, though single readings scatter.

Holding throughout (experiment): qHTS profiling for inhibitors of Plasmodium falciparum proliferation (AID 504749); further: nearly all actives have a fitted effect of over 60% in size
Settings in all cases: P. falciparum in erythrocytes, SYBR Green DNA, 72 h; series mostly up to 28.7 µM

Assay [1] has as its system CP291. In short, it runs like this:
(§1)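 SYBR Green fluorescence of parasite DNA, read after lysis and overnight dark incubation, measured growth over 72 h in erythrocyte culture at 0.3% parasitemia and 2.5% hematocrit. Data normalised to DMSO and 0.29 uM artemisinin, with plate-drift correction.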

The subject of assay [2] is CP297. Summed up:
as §1

Assay [3] deals with CP305. In short, it runs like this: as §1
The subject of assay [4] is CP315. Summed up: as §1
In assay [5] the test system is CP325. In short, it runs like this: as §1
The test system of assay [6] is CP329. Summed up:
as §1

The subject of assay [7] is DFO2036. In short, it runs like this: as §1
The subject of assay [8] is DIV14. In short, it runs like this:
as §1

The subject of assay [9] is DIV17. Summed up:
as §1

For assay [10], the system named is DIV30. In short, it runs like this: as §1
Assay [11] relates to Dd2. In short, it runs like this: as §1
The subject of assay [12] is ECU. Summed up:
as §1

The subject of assay [13] is FAB9. In short, it runs like this: as §1
The test system of assay [14] is GB4. Summed up: as §1
Assay [15] relates to HB3. Summed up:
as §1

Assay [16] relates to JCK. In short, it runs like this:
as §1

Assay [17] concerns N140. In short, it runs like this: as §1
Assay [18] relates to P93_24. Summed up: as §1
Assay [19] deals with CP335. Summed up:
as §1

For assay [20], the system named is ICS. In short, it runs like this:
as §1
Potency means the concentration at half of the fitted maximal effect.

On to `C[C@]12Cc3nonc3C[C@@H]1CC[C@@H]1[C@@H]2CC[C@@]2(C)[C@H]1CC[C@]2(C)O`, for which the Potency result in assay [1], in assay [2], in assay [3], in assay [4], in [5] and in [6] was “inactive” each time. For the same compound, the Potency entry in [7], in [8], in assay [9], in assay [10], in assay [11] and in [12] was “inactive” each time. Further, the Potency entry in [13], in assay [14], in assay [15], in assay [16], in [17] and in assay [18] was “inactive” each time.
With `CN1C[C@@H](NS(=O)(=O)N(C)C)C[C@@H]2c3cccc4c3c(cn4C)C[C@H]21`, the Potency result in assay [1], in [3], in assay [4], in assay [5], in assay [7] and in assay [8] was “inactive” in each case. Besides, the Potency result in [9], in assay [12], in [13], in assay [14], in assay [15] and in assay [16] was “inactive” throughout. In addition, the Potency result in [17] is “inactive”.
With `CC(Cc1ccccc1)NCc1ccccc1Cl` (stereo unspecified), the Potency result in [2], in [3], in assay [4], in assay [6], in assay [7] and in [12] was “inactive” each time. Also, the Potency entry in assay [13], in [15] and in assay [16] was “inactive” throughout. In addition, the Potency in [11] is 12.6 µM (active).
Take `CNC(=O)Oc1cccc2ccccc12`: the Potency entry in assay [1], in assay [3], in [5], in [6], in [19] and in assay [7] was “inactive” in each case. Moreover, the Potency entry in [9], in [10], in assay [11], in [12], in assay [13] and in assay [15] was “inactive” each time. In addition, the Potency entry in [16] and in assay [17] was “inactive” each time.
As to `CNC(=O)NC(O)C(Cl)(Cl)Cl` (stereo unspecified), the Potency entry in assay [1], in assay [2], in [3], in assay [4], in assay [5] and in [6] was “inactive” in each case. The Potency result in assay [19], in [7], in assay [9], in assay [10], in [11] and in assay [12] was “inactive” in each case. Also, the Potency result in assay [13], in assay [14], in assay [15], in assay [20], in [16] and in assay [17] was “inactive” throughout. Besides, the Potency result in assay [18] was “inactive”.
Regarding `C[N+]1(CCC(C(N)=O)(c2ccccc2)c2ccccc2)CCCCC1`, the Potency result in assay [1], in assay [2], in [3], in assay [4], in [6] and in [19] was “inactive” throughout. Moreover, the Potency entry in [7], in [8], in assay [9], in assay [10], in assay [11] and in assay [12] was “inactive” in each case. Besides, the Potency entry in assay [13], in assay [14], in [15], in assay [20], in [16] and in assay [17] was “inactive” each time. Also, the Potency result in assay [18] was “inactive”.
For `COCC(=O)N(c1c(C)cccc1C)C(C)C(=O)OC` (stereo unspecified), the Potency entry in [1], in assay [2], in [3], in assay [4], in [5] and in [6] was “inactive” each time. The Potency entry in assay [19], in assay [8], in assay [9], in assay [10], in assay [11] and in assay [13] was “inactive” in each case. The Potency entry in [14], in [15], in assay [20] and in [16] was “inactive” throughout.
On to `CC[C@]1(O)CC[C@H]2[C@@H]3CCC4=CCCC[C@@H]4[C@H]3CC[C@@]21C`, for which the Potency entry in [1], in assay [2], in [4], in assay [5], in [6] and in [19] was “inactive” throughout. For the same compound, the Potency entry in [11], in assay [12], in assay [13], in [14], in assay [15] and in [16] was “inactive” in each case.
Regarding `CC(C)(O)C(Cl)(Cl)Cl`, the Potency in assay [1] is 15.1 µM (active); in assay [3], 6.01 µM (active); in assay [5] it was 12 µM (active); in [19], 2.39 µM (active); in [7], 3.55 µM (active); in assay [8], 1.51 µM (active). For the same compound, the Potency is 1.51 µM (active) in assay [9]; 5.36 µM (active) in assay [10]; 2.51 µM (active) in [11]; 3.98 µM (active) in assay [12]; 7.94 µM (active) in [13]; 2.69 µM (active) in assay [14]. Besides, the Potency in [15] was 2 µM (active); in assay [20], 0.891 µM (active); in [16], 11.2 µM (active); in assay [17], 2.51 µM (active); in assay [18], 2.24 µM (active).
For the compound `Nc1ccc(N)cc1`, the Potency result in assay [4], in [6], in assay [11], in assay [15] and in assay [16] was “inactive” each time. The Potency in assay [8], in assay [9] and in [14] was 15.1 µM (active) throughout.
